Data published in the supplement of paper PMC8728848.
This is one part of a sample in which the strongest signals are shown more often than they occur.

Legend:
Assay in all cases: glycan array binding signal (z-score within array); higher = stronger binding
Conditions in all cases: glycan notation: IUPAC condensed, linker removed
[1] = molecular target: GlcNAc(b1-2)[GlcNAc(b1-6)]Man(a1-6)[GlcNAc(b1-2)Man(a1-3)]Man(b1-4)GlcNAc(b1-4)GlcNAc
How it was run: (§1)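 The binding signal is a Z-score computed within each array and averaged over linkers. Arrays of the same protein sequence at different concentrations or buffers were also averaged together. Data originate from 3228 arrays in the Consortium for Functional Glycomics database, kept only where the protein sequence was available.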

GlcNAc(b1-3)Gal(b1-4)Glc = molecular target: GlcNAc(b1-3)Gal(b1-4)Glc
How it was run: as §1

[2] = molecular target: GlcNAc(b1-3)Gal(b1-4)GlcNAc(b1-3)Gal(b1-4)GlcNAc(b1-2)[GlcNAc(b1-3)Gal(b1-4)GlcNAc(b1-3)Gal(b1-4)GlcNAc(b1-6)]Man(a1-6)[GlcNAc(b1-3)Gal(b1-4)GlcNAc(b1-3)Gal(b1-4)GlcNAc(b1-2)Man(a1-3)]Man(b1-4)GlcNAc(b1-4)[Fuc(a1-6)]GlcNAc
How it was run: as §1

[3] = molecular target: GlcNAc(b1-3)Gal(b1-4)GlcNAc(b1-3)Gal(b1-4)GlcNAc(b1-3)Gal(b1-4)GlcNAc(b1-2)Man(a1-3)[GlcNAc(b1-3)Gal(b1-4)GlcNAc(b1-3)Gal(b1-4)GlcNAc(b1-3)Gal(b1-4)GlcNAc(b1-2)Man(a1-6)]Man(b1-4)GlcNAc(b1-4)GlcNAc
How it was run: as §1

[4] = molecular target: GlcNAc(b1-3)Gal(b1-4)GlcNAc(b1-3)Gal(b1-4)GlcNAc(b1-3)Gal(b1-4)GlcNAc(b1-2)[GlcNAc(b1-3)Gal(b1-4)GlcNAc(b1-3)Gal(b1-4)GlcNAc(b1-3)Gal(b1-4)GlcNAc(b1-6)]Man(a1-6)[GlcNAc(b1-3)Gal(b1-4)GlcNAc(b1-3)Gal(b1-4)GlcNAc(b1-3)Gal(b1-4)GlcNAc(b1-2)Man(a1-3)]Man(b1-4)GlcNAc(b1-4)[Fuc(a1-6)]GlcNAc
How it was run: as §1

[5] = molecular target: GlcNAc(b1-3)Gal(b1-4)GlcNAc(b1-3)Gal(b1-4)GlcNAc(b1-3)Gal(b1-4)GlcNAc(b1-3)Gal(b1-4)GlcNAc(b1-2)Man(a1-3)[GlcNAc(b1-3)Gal(b1-4)GlcNAc(b1-3)Gal(b1-4)GlcNAc(b1-3)Gal(b1-4)GlcNAc(b1-3)Gal(b1-4)GlcNAc(b1-2)Man(a1-6)]Man(b1-4)GlcNAc(b1-4)[Fuc(a1-6)]GlcNAc
How it was run: as §1

[6] = molecular target: GlcNAc(b1-3)Gal(b1-4)GlcNAc(b1-3)Gal(b1-4)GlcNAc(b1-3)Gal(b1-4)GlcNAc(b1-3)Gal(b1-4)GlcNAc(b1-2)[GlcNAc(b1-3)Gal(b1-4)GlcNAc(b1-3)Gal(b1-4)GlcNAc(b1-3)Gal(b1-4)GlcNAc(b1-3)Gal(b1-4)GlcNAc(b1-6)]Man(a1-6)[GlcNAc(b1-3)Gal(b1-4)GlcNAc(b1-3)Gal(b1-4)GlcNAc(b1-3)Gal(b1-4)GlcNAc(b1-3)Gal(b1-4)GlcNAc(b1-2)Man(a1-3)]Man(b1-4)GlcNAc(b1-4)[Fuc(a1-6)]GlcNAc
How it was run: as §1

[7] = molecular target: GlcNAc(b1-3)[GlcNAc(b1-4)][GlcNAc(b1-6)]GlcNAc
How it was run: as §1

[8] = molecular target: GlcNAc(b1-4)GlcNAc(b1-4)GlcNAc(b1-4)GlcNAc(b1-4)GlcNAc
How it was run: as §1

GlcNAc(b1-6)GalNAc = molecular target: GlcNAc(b1-6)GalNAc
How it was run: as §1

[9] = molecular target: Kdn(a2-3)Gal(b1-4)[Fuc(a1-3)]GlcNAc
How it was run: as §1

[10] = molecular target: Man(a1-2)Man(a1-3)[Man(a1-2)Man(a1-6)]Man(a1-6)[Man(a1-2)Man(a1-2)Man(a1-3)]Man(b1-4)GlcNAc(b1-4)GlcNAc
How it was run: as §1

Man(b1-4)GlcNAc = molecular target: Man(b1-4)GlcNAc
How it was run: as §1

[11] = molecular target: Neu5Ac(a2-3)Gal(b1-3)GlcNAc(b1-2)[Neu5Ac(a2-3)Gal(b1-3)GlcNAc(b1-4)]Man(a1-6)[Neu5Ac(a2-3)Gal(b1-3)GlcNAc(b1-2)Man(a1-3)]Man(b1-4)GlcNAc(b1-4)GlcNAc
How it was run: as §1

[12] = molecular target: Neu5Ac(a2-3)Gal(b1-3)GlcNAc(b1-3)GalNAc
How it was run: as §1

[13] = molecular target: Neu5Ac(a2-3)Gal(b1-3)GlcNAc6S
How it was run: as §1

[14] = molecular target: Neu5Ac(a2-3)Gal(b1-3)[Fuc(a1-4)]GlcNAc(b1-3)Gal(b1-4)[Fuc(a1-3)]GlcNAc
How it was run: as §1

[15] = molecular target: Neu5Ac(a2-3)Gal(b1-3)[Neu5Ac(a2-6)]GlcNAc(b1-3)[Fuc(a1-3)[Gal(b1-4)]GlcNAc(b1-6)]Gal(b1-4)Glc
How it was run: as §1

[16] = molecular target: Neu5Ac(a2-3)Gal(b1-3)]Neu5Ac(a2-3)Gal(b1-4)]GlcNAc
How it was run: as §1

[17] = molecular target: Neu5Ac(a2-3)Gal(b1-4)GlcNAc(b1-2)[Neu5Ac(a2-3)Gal(b1-4)GlcNAc(b1-4)]Man(a1-3)[GlcNAc(b1-4)][Neu5Ac(a2-3)Gal(b1-4)GlcNAc(b1-2)[Neu5Ac(a2-3)Gal(b1-4)GlcNAc(b1-6)]Man(a1-6)]Man(b1-4)GlcNAc(b1-4)GlcNAc
How it was run: as §1

[18] = molecular target: Neu5Ac(a2-3)Gal(b1-4)GlcNAc(b1-3)Gal(b1-4)[Fuc(a1-3)]GlcNAc
How it was run: as §1

[19] = molecular target: Neu5Ac(a2-3)Gal(b1-4)GlcNAc(b1-3)GalNAc
How it was run: as §1

[20] = molecular target: Neu5Ac(a2-3)GalNAc(b1-4)GlcNAc
How it was run: as §1

[21] = molecular target: Neu5Ac(a2-8)Neu5Ac(a2-3)Gal(b1-3)GalNAc(b1-4)[Neu5Ac(a2-3)]Gal(b1-4)Glc
How it was run: as §1

[22] = molecular target: Neu5Ac(a2-8)Neu5Gc(a2-3)Gal(b1-4)GlcNAc
How it was run: as §1

Neu5Gc(a2-3)Gal(b1-4)Glc = molecular target: Neu5Gc(a2-3)Gal(b1-4)Glc
How it was run: as §1

B1: AFCNVH (Aspergillus fumigatus) (protein)
chain: MSLRGFHTTCDTIVLKDKHILSSRCKRPDGTYSFSEIDLNDCLGNNNGKFVWGGESFVDSASQVNLALEGGEGRPMLHAQLNDWHGSVQSASVNLGECIQNEAGGLEYMHC
For B1, which “glycan array binding signal (z-score)” value [1] is on record?
Its value is -0.203.

And the “glycan array binding signal (z-score)” value (GlcNAc(b1-3)Gal(b1-4)Glc)?
Its value is -0.196.

What about the “glycan array binding signal (z-score)” value [2] of the same binder?
The value was 3.73.

And the “glycan array binding signal (z-score)” value [3]?
The value was 4.24.

What about the “glycan array binding signal (z-score)” value [4] of the same binder?
Its value is 3.78.

What about the “glycan array binding signal (z-score)” value [5] of the same binder?
Its value is 1.62.

What about the “glycan array binding signal (z-score)” value [6] of the same binder?
Its value is 4.73.

What about the “glycan array binding signal (z-score)” value [7] of the same binder?
Its value is -0.338.

What about the “glycan array binding signal (z-score)” value [8] of the same binder?
Its value is 3.83.

What about the “glycan array binding signal (z-score)” value (GlcNAc(b1-6)GalNAc) of the same binder?
The value was 1.1.

And the “glycan array binding signal (z-score)” value [9]?
The value was -0.455.

And the “glycan array binding signal (z-score)” value [10]?
Its value is -0.336.

And the “glycan array binding signal (z-score)” value (Man(b1-4)GlcNAc)?
Its value is -0.3.

What about the “glycan array binding signal (z-score)” value [11] of the same binder?
Its value is -0.439.

And the “glycan array binding signal (z-score)” value [12]?
Its value is -0.385.

What about the “glycan array binding signal (z-score)” value [13] of the same binder?
The value was -0.204.

What about the “glycan array binding signal (z-score)” value [14] of the same binder?
Its value is -0.305.

And the “glycan array binding signal (z-score)” value [15]?
Its value is -0.416.

And the “glycan array binding signal (z-score)” value [16]?
Its value is -0.242.

What about the “glycan array binding signal (z-score)” value [17] of the same binder?
Its value is -0.351.

And the “glycan array binding signal (z-score)” value [18]?
Its value is -0.398.

And the “glycan array binding signal (z-score)” value [19]?
Its value is -0.339.

What about the “glycan array binding signal (z-score)” value [20] of the same binder?
Its value is -0.24.

What about the “glycan array binding signal (z-score)” value [21] of the same binder?
Its value is -0.287.

And the “glycan array binding signal (z-score)” value [22]?
Its value is -0.48.

And the “glycan array binding signal (z-score)” value (Neu5Gc(a2-3)Gal(b1-4)Glc)?
The value was -0.447.
